In PubChem BioAssay (Tox21):
Results filed as inconclusive are left out. A number with no mark means an inactive call. Active and inactive are the calls of the source. Calls follow the shape of the dose curve; as a rule, active = well fitted inhibition curve with a large enough effect in the signal ratio in the repeat runs (not every such curve was filed as active); inconclusive = weak or mixed curves, or effect the other way; inactive = no such curve, though single readings can be large or run the other way; the % refers to the signal ratio.

Target: Estrogen receptor beta (Homo sapiens) (UniProt Q92731)
Assay: qHTS assay to identify small molecule antagonists of the estrogen receptor beta (ER-beta) signaling pathway (AID 1259378)
Settings: ER-beta-UAS-bla HEK293T, beta-lactamase FRET ratio, 16 h; series mostly up to 92.4 µM; activity, negative = inhibition: at the top concentration
Description: National Center for Advancing Translational Sciences [NCATS]
NIH Chemical Genomics Center [NCGC]
U.S. Environmental Protection Agency [EPA]
National Institutes of Environmental Health Sciences [NIEHS]
National Toxicology Program [NTP]
U.S. Food and Drug Administration [FDA]
Estrogen receptor (ER), a nuclear hormone receptor, plays an important role in development, metabolic homeostasis and reproduction. Two subtypes of ER, ER-alpha and ER-beta, have similar expression patterns with some uniqueness in both types. Endocrine disrupting chemicals (EDCs) and their interactions with steroid hormone receptors like ER causes disruption of normal endocrine function. To identify the compounds that inhibit ER signaling, an ER-beta-UAS-bla GripTite cell line (Life Technologies, Madison, WI, USA) containing a beta-lactamase reporter gene under the control of an UAS response element was used to screen Tox21 10K compound library.
Tox21 Assay Protocol Summary:
ER-beta-UAS-bla HEK293T cells were dispensed at 2,000 cells/4 uL of assay medium containing 2% charcoal stripped FBS per well into black wall/clear-bottom 1536-well plates using a Multidrop Combi (ThermoFisher Scientific, Waltham, MA) dispenser. After the assay plates were incubated at a 37C and 5% CO2 for 6 hr, 23 nL of compounds dissolved in DMSO, positive controls or DMSO only was transferred to the assay plate by a Pintool station (Kalypsys, San Diego, CA), followed by addition of 1 uL (1nM as final concentration) of 17-beta-estradiol (E2) in assay medium using a BioRAPTR FRD (Flying Reagent Dispenser, Aurora Discovery, San Diego, CA). The plates were incubated at 37C and 5% CO2 for 16 hr. Then 1 uL of LiveBLAzerTM B/G FRET substrate was added using a Flying Reagent Dispenser, the plates were incubated at room temperature for 2 hours, and fluorescence intensity was measured by an Envision plate reader (PerkinElmer, Shelton, CT).
% is scaled to controls: 0 for no effect and ±100 for the full control effect; potency is read from the fitted curve at half-maximal effect.

Estrogen receptor beta (Homo sapiens), sequence (Q92731 whole entry, looked up): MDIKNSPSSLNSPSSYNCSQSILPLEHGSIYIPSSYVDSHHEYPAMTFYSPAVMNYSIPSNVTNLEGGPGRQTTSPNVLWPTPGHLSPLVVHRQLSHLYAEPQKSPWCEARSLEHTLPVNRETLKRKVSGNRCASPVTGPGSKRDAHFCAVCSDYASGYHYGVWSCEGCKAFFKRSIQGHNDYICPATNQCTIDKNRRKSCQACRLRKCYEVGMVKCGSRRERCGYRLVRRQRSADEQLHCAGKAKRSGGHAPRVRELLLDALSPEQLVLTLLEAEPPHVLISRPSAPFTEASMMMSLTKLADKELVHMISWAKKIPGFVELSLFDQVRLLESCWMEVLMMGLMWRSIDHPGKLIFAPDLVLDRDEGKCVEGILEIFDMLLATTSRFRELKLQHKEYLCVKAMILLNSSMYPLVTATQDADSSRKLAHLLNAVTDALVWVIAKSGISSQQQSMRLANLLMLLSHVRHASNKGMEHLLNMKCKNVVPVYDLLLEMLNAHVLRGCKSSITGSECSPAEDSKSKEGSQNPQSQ

Compound	Potency	activity, negative = inhibition
CCOC(=O)CC(=O)C(=O)OCC	48.6 µM (active)	–
CCCOCCOCCO	–	7.49%
O=C(O)c1cccc(O)c1	–	-2.3%
Cc1ccccc1N1C(=O)c2cc(S(N)(=O)=O)c(Cl)cc2NC1C (stereo not given)	–	1.49% [at 42.5 µM]
CC1(C)C(=O)N(Br)C(=O)N1Cl	–	12.1%
CC(CCO)CCc1ccccc1 (stereo not given)	–	3.03%
CCOC(=O)/C=C/C(=O)O	–	20.4%
Oc1cc(O)c(Cl)cc1Cl	–	-9.63%
CCOC(=O)c1ccccc1C	–	5.18%
CO[C@H]1O[C@H](CO)[C@@H](O)[C@H](O)[C@H]1O	–	0.341%
CCCCCCCCCOC(C)=O	–	11.6%
CO[Si](C)(OC)OC	–	1.35%
COc1cc2ncnc(Nc3ccc(F)c(Cl)c3)c2cc1OCCCN1CCOCC1	7.5 µM (active)	–
CCCCC/C(=C\c1ccccc1)CO	–	3.41%
C=CC(=O)NCOCC(C)C	–	0%
Brc1cc(-c2ccc(Br)c(Br)c2Br)cc(Br)c1Br	–	8.97% [at 42.5 µM]
CC(=O)OCC(=O)[C@@]12OC(C)(C)O[C@@H]1C[C@H]1[C@@H]3C[C@H](F)C4=CC(=O)C=C[C@]4(C)[C@@]3(F)[C@@H](O)C[C@@]12C	–	2.28% [at 42.5 µM]
N#C/C(=C1\SCC(c2ccccc2Cl)S1)n1ccnc1 (stereo not given)	–	-25% [at 42.5 µM]
CCCCCCOC(=O)C(C)C	–	16.2%
CC(C)OCC1CO1 (stereo not given)	–	1.62%

Compound	Potency	activity, negative = inhibition
CN1Cc2cc(C(=O)N3CCC(C4CCNCC4)CC3)ccc2N[C@@H](CC(=O)O)C1=O	–	2.65% [at 42.5 µM]
Cc1nc2ccccn2c(=O)c1CCN1CCC(C(=O)c2ccc(F)cc2)CC1	–	15% [at 42.5 µM]
CCCCN(CCCC)CCCOC(=O)c1ccc(N)cc1	–	2.11% [at 42.5 µM]
CCOCCn1c(C2CCN(CCc3ccc(C(C)(C)C(=O)O)cc3)CC2)nc2ccccc21	–	3.92% [at 42.5 µM]
CN1CCN(c2c(F)cc3c(=O)c(C(=O)O)cn4c3c2OCN4C)CC1	–	2.63% [at 19 µM]
CC[C@@H]([C@H](C)O)n1ncn(-c2ccc(N3CCN(c4ccc(OC[C@@H]5CO[C@@](Cn6cncn6)(c6ccc(F)cc6F)C5)cc4)CC3)cc2)c1=O	5.96 µM (active)	–
CCCC(=O)O[C@]1(C(=O)COC(=O)CC)CC[C@H]2[C@@H]3CCC4=CC(=O)CC[C@]4(C)[C@H]3[C@@H](O)C[C@@]21C	–	1.87% [at 19 µM]
COc1ccc(C(=O)c2cccc(O)c2)c(OC)c1	43.2 µM (active)	–
COc1ccccc1N=Nc1c(S(=O)(=O)O)cc2cc(S(=O)(=O)O)cc(NC(C)=O)c2c1O	–	6.88%
CC(C)(C)C(=O)O	–	3.65%
CCC(=O)OC/C=C/c1ccccc1	inactive	–
CC(=N\O)/C(C)=N/O	–	-2.68%
C1COCO1	–	-4.26%
C=CCCCCCCCCCCCCCCCC	–	3.67% [at 8.39 µM]
Cc1cc(OI)c(C(C)C)cc1-c1cc(C(C)C)c(OI)cc1C	–	7.8% [at 42.5 µM]
CCNC(=O)N1CCN(CCCC(c2ccc(F)cc2)c2ccc(F)cc2)CC1	21.1 µM (active)	–
NC(=O)Nc1ccc(Cl)cc1	–	-4.97%
CCCCC(CC)COC(=O)COc1ccc(Cl)cc1C (stereo not given)	–	-0.422%
CCCCCCCCCCCC[N+](C)(C)CC(=O)[O-]	–	-22.4%
COC(=O)Nc1nc2ccc(C(=O)c3cccs3)cc2[nH]1	–	3.85% [at 42.5 µM]
